# From the supplement of paper PMC11634586
# Where a name gives a salt, the structure may show the parent alone.
# System: NCI-H1688
# Assay: inhibition of cell viability relative to untreated control (fraction); higher = stronger growth inhibition, active = 0.5 or more
# Conditions: 30 µM; 24 h
# Method: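 Natural product library (TargetMol, 640 compounds) screened on NCI-H1688 SCLC cells at 30 µM for 24 h; viability by CCK-8 absorbance at 450 nm, normalised to untreated control and expressed as inhibition rate (fraction). Compounds with >50% reduction in viability were selected as hits.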
row,SMILES,inhibition of cell viability
1,CC[C@H]1OC(=O)C[C@@H](O)[C@H](C)[C@@H](O[C@@H]2O[C@H](C)[C@@H](O[C@H]3C[C@@](C)(O)[C@@H](O)[C@H](C)O3)[C@H](N(C)C)[C@H]2O)[C@@H](CC=O)C[C@@H](C)C(=O)/C=C/C(C)=C/[C@@H]1CO[C@@H]1O[C@H](C)[C@@H](O)[C@@H](OC)[C@H]1OC [Tylosin],0.0387 (inactive)
2,C[C@H]1O[C@@H](O[C@H]2CC[C@@]3(C)[C@@H](CC[C@]4(C)[C@@H]3C=C[C@]35OC[C@@]6(CCC(C)(C)C[C@H]63)[C@@H](O)C[C@]54C)[C@]2(C)CO)[C@H](O)[C@@H](O[C@@H]2O[C@H](CO)[C@@H](O)[C@H](O)[C@H]2O)[C@H]1O [Saikosaponin A],1 (active)
3,COc1cc2c(cc1O)[C@@H](Cc1ccc(O)c(Oc3ccc(C[C@@H]4c5cc(OC)c(OC)cc5CCN4C)cc3)c1)N(C)CC2 [Daurisoline],0.977 (active)
4,O=C1/C(=C2\Nc3ccccc3C2=O)Nc2ccccc21 [Indigo],-0.275 (inactive)
5,C=C[C@H]1CN2CC[C@H]1C[C@H]2[C@H](O)c1ccnc2ccc(OC)cc12 [Quinine],0.162 (inactive)
6,CC1(C)CC[C@]2(C(=O)O[C@@H]3O[C@H](CO[C@@H]4O[C@H](CO)[C@@H](O)[C@H](O)[C@H]4O)[C@@H](O)[C@H](O)[C@H]3O)CC[C@]3(C)C(=CC[C@@H]4[C@@]5(C)CC[C@H](O[C@@H]6OC[C@H](O)[C@H](O)[C@H]6O)[C@@](C)(CO)[C@@H]5CC[C@]43C)[C@@H]2C1 [Asperosaponin Ⅵ],0.0344 (inactive)
7,Nc1ncnc2c1ncn2[C@@H]1O[C@H](CO)[C@@H](O)[C@H]1O [Adenosine],0.189 (inactive)
8,COc1c(O)cc2oc3cc(O)c(CC=C(C)C)c(O)c3c(=O)c2c1CC=C(C)C [Mangostin],1 (active)
9,CC(=O)Oc1c(C)c(C)c2c(c1C)CCC(C)(CCC[C@H](C)CCC[C@H](C)CCCC(C)C)O2 (stereo not given in full) [Vitamin E Acetate],-0.0362 (inactive)
10,O=C(/C=C/c1ccc(O)c(O)c1)O[C@@H]1C[C@](O)(C(=O)O)C[C@@H](O)[C@H]1O [Chlorogenic Acid],0.162 (inactive)
11,N[C@@H]1CONC1=O [D-Cycloserine],0.0589 (inactive)
12,OC[C@@H](O)[C@@H](O[C@H]1O[C@H](CO)[C@@H](O)[C@H](O)[C@H]1O)[C@H](O)[C@@H](O)CO [Maltitol],0.0233 (inactive)
13,N[C@@H](Cc1c[nH]c2ccc(O)cc12)C(=O)O [5-hydroxytryptophan (5-HTP)],-0.0946 (inactive)
14,Cn1c(=O)c2[nH]cnc2n(C)c1=O [Aminophylline],0.644 (active)
15,C[C@]12C[C@H](O)[C@H]3[C@@H](CCC4=CC(=O)CC[C@@]43C)[C@@H]1CC[C@@H]2C(=O)CO [Corticosterone],0.0335 (inactive)
16,CC1(C)CC[C@]2(C)CC[C@]3(C)C(=CC[C@@H]4[C@@]5(C)CC[C@@H](O)[C@](C)(C(=O)O)[C@@H]5CC[C@]43C)[C@@H]2C1,0.314 (inactive)
17,O=C1C[C@@H](c2ccccc2)Oc2cc(O)cc(O)c21 [Pinocembrin],-0.374 (inactive)
18,O=c1c(-c2ccc(O)cc2)coc2cc(O[C@@H]3O[C@H](CO)[C@@H](O)[C@H](O)[C@H]3O)cc(O)c12 [Genistin],0.279 (inactive)
19,O=C(O)/C=C/c1ccccc1 [Cinnamic acid],-0.0303 (inactive)
20,O=C(O)[C@]1(O)C[C@@H](O)[C@@H](O)[C@H](O)C1 [Quinic acid],0.126 (inactive)

row,SMILES,inhibition of cell viability
1,C=C(C)[C@@H]1CC=C(CO)CC1 [Perillyl alcohol],0.195 (inactive)
2,O=C1C[C@@H](c2ccc(O[C@@H]3O[C@H](CO)[C@@H](O)[C@H](O)[C@H]3O)cc2)Oc2cc(O)ccc21 [Liquiritin],0.0621 (inactive)
3,CC(=O)O[C@@]12CO[C@@H]1C[C@H](O)[C@@]1(C)C(=O)[C@H](O)C3=C(C)[C@@H](OC(=O)[C@H](O)[C@@H](NC(=O)OC(C)(C)C)c4ccccc4)C[C@@](O)([C@@H](OC(=O)c4ccccc4)[C@H]21)C3(C)C [Docetaxel trihydrate],0.635 (active)
4,"O=C(O)C=CC=Cc1ccccc1 [5-Phenyl-2,4-pentadienoic acid]",-0.102 (inactive)
5,COc1ccc([C@@H]2OC[C@H]3[C@@H]2CO[C@@H]3c2ccc(O[C@@H]3O[C@H](CO)[C@@H](O)[C@H](O)[C@H]3O)c(OC)c2)cc1OC [Forsythin],-0.0217 (inactive)
6,Oc1ccc(/C=C/c2cc(O)cc(O)c2)cc1 [Resveratrol],0.49 (inactive)
7,CC(C)(CO)[C@@H](O)C(=O)NCCC(=O)NCCSSCCNC(=O)CCNC(=O)[C@H](O)C(C)(C)CO [D-Pantethine],-0.262 (inactive)
8,C/C1=C2N=C(/C=C3N=C(/C(C)=C4\[N-]C(C(CC(N)=O)C4(C)CCC(=O)NCC(C)OP(=O)([O-])OC4C(CO)OC(n5cnc6cc(C)c(C)cc65)C4O)C4(C)N=C1C(CCC(N)=O)C4(C)CC(N)=O)C(CCC(N)=O)C\3(C)C)C(CCC(N)=O)C/2(C)CC(N)=O.[CH3-].[Co+3] (stereo not given) [Methylcobalamin],0.0835 (inactive)
9,OC[C@H]1O[C@@H](Oc2ccc(O)cc2)[C@H](O)[C@@H](O)[C@@H]1O [Arbutin],-0.263 (inactive)
10,COc1cc(CNC(=O)CCCC/C=C/C(C)C)ccc1O [Capsaicin],0.0438 (inactive)
11,C[N+](C)(C)CC(O)CC(=O)[O-] (racemic) [DL-Carnitine],0.00503 (inactive)
12,CC(C)=CC[C@@H](O)C1=CC(=O)c2c(O)ccc(O)c2C1=O [Shikonin],0.956 (active)
13,OC[C@@H](O)[C@@H](O)[C@H](O)[C@H](O)CO [D-Mannitol],-0.179 (inactive)
14,C/C=C1\[C@H]2C=C(C)C[C@]1(N)c1ccc(=O)[nH]c1C2 [(-)-Huperzine A (HupA)],0.178 (inactive)
15,C[C@]12CCC(=O)C=C1CC[C@@H]1[C@@H]2C(=O)C[C@@]2(C)[C@H]1CC[C@]2(O)C(=O)CO [Cortisone],-0.215 (inactive)
16,CN[C@@H]1[C@@H](O[C@H]2O[C@H](CO)[C@@H](N)[C@H](O)[C@H]2O)OC2C[C@@H](N)[C@@H](O[C@H]3[C@H](O)[C@@H](O)[C@H](N)C[C@@H]3N)OC2[C@@H]1O (stereo not given in full) [Apramycin sulfate],-0.0456 (inactive)
17,CNC[C@H](O)c1ccc(O)c(O)c1 [Epinephrine bitartrate],0.0849 (inactive)
18,COc1ccc2cc1Oc1ccc(cc1)C[C@H]1c3cc(c(OC)cc3CCN1C)Oc1c(O)c(OC)cc3c1[C@H](C2)N(C)CC3 [(+)-Fangchinoline],0.984 (active)
19,C=C1CC[C@H]2C(=C)CC[C@H]3C(=C)C(=O)O[C@@H]3[C@@H]12 [Dehydrocostus Lactone],0.992 (active)
20,COc1ccc(-c2cc(=O)c3c(O)c(OC)c(O)cc3o2)cc1OC [Eupatilin],0.345 (inactive)
